Experimental data: the supplement of paper PMC11417369
± gives the standard deviation of the averaged measurements. In all, about 25,000 sequences were measured (“ln(normalized median fluorescence intensity)”: median about 7.9, highest 2% from about 11 on). What follows is part of a selection rich in the highest values, with near analogues and random picks from the rest.

system: PfAP2-I AP2 domain 3 (GST-tagged); assay: gcPBM binding intensity (ln(normalized median fluorescence intensity)); higher = stronger DNA binding
Summary of the method: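 An Agilent 4 × 180k array carrying primer-extended double-stranded 36-bp intergenic genomic probes and negative controls received GST-tagged P. falciparum DNA-binding domains expressed in E. coli, about 25 μg on average, for 1 h. The binding buffer contained 1× PBS, 1% milk, 0.2 mg/ml BSA, 0.5% salmon testes DNA and 0.03% Triton X-100. Binding intensity is the top Masliner-normalised natural-log median intensity across replicate spots of either probe orientation, read after Alexa488 anti-GST antibody staining and a 488 nm scan.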

Sequence	gcPBM binding intensity (ln)
TATGTGCACCCATATACACACACAAATACAATGATA [CACACA_site8295]	11.3 ± 0.85
AAAAGCACCGTTCGTTGTACACTGAAACACTTTTGT [XGTACX_site199]	8.2 ± 0.76
ATATATCATATTATAGTGCATTTATAATAATATTAT	10.8 ± 0.13
GTCATCAAGTATTAAGTGCATTAAAAATAAAATATA	11.3 ± 0.62
CTTAAACTTTTAAATACACACATACAGACATACACA [CACACA_site6401]	8.055 ± 0.021
TGCCATCATATCATAGGTACACAAACATATAAAGAA [XGTACX_site4137]	8.22 ± 0.82
ATTTTCATGATAAAGGTGCAATTATTTTTATAAGAA	10.9 ± 0.53
TAAATATATTAAGCTTGTACATGAAAAAAAAAAAAA [XGTACX_site3264]	8.1 ± 0.59
ACAAAATTTACAAAATGTACAAAATTTACAAAGTAT [XGTACX_site6463]	7.54 ± 0.56
AAGAAAATATAAAATGCACACTATAAATTGTATATA [CACACA_site7928]	8.73 ± 0.014
TAAATATATAAACACACACACATTAATACAGATATT [CACACA_site5851]	7.72 ± 0.54
TTCAAAATAAAAAATTCACACACATATATATATATA [CACACA_site8653]	9.28 ± 0.39
AAAATATAATATAATGCACACATAAAAAAAAAATCA [CACACA_site7922]	10.8 ± 0.64
TTATAAAAAAAAAAAAAAAAAAAAACCAATATAATA [CACACA_negctrl_site968]	7.3 ± 0.48
ATATAGAAAATGCATACACACTTTATAAATATATTT [CACACA_site6553]	7.92 ± 0.53
ATTTTAATAAAATATGTACACACATACACCCATATA [CACACA_site8326]	8.15 ± 0.34
AATTTTTTATTCTTTGCATGTCATCATATATAATAT [TGCATGCA_site549]	8.12 ± 0.69
ATTGTTATTTATTGTGTGCGCATTAATACATACATA [GTGCAC_site9982]	8.95 ± 0.41
TAAATCACAAAATTATGTACTAAGAAGGAGCAACAT [XGTACX_site6742]	8.05 ± 0.45

Sequence	gcPBM binding intensity (ln)
ATATTGCTTATTTGATGTACGAATACACTAGTATTA [XGTACX_site4536]	7.79 ± 0.64
TTTTTAAAATATTTAACACACAATTTTAATGCATAA [CACACA_site6036]	8.8 ± 0.11
TTTTCTTTTTCCAAAAGTACGTAATTTAAACATTTT [XGTACX_site2066]	7.83 ± 0.43
AAAATATAATATAATGCACACATAAAAAAAAAAAAA [CACACA_site7989]	11.1 ± 0.49
GTTAGGATAGATTAGACATGCACATAAATGCACTTC [TGCATGCA_site561]	11.1 ± 0.34
ATATCGGGTGCATTAACACACATTTATTTGAATAAA [CACACA_site2350]	11.7 ± 0.79
GTTAAAATTTGTCAATGTACAGAAATAATAAAAAAA [XGTACX_site1879]	7.97 ± 0.62
AAAAAAAAAAAAAAAACACACATAAATAGCTCAAAT [CACACA_site3973]	8.78 ± 0.49
AATTTAAAGTTTTTTTTTTTTTTTTTTTTTTTTTTG [CACACA_negctrl_site1082]	7.39 ± 0.31
ATAATCAACATTAGGTGTACAAAATATGTATGTTTT [XGTACX_site6696]	8 ± 0.59
TTTTTTTTTTTTTTTGCACACTTAAATTTGGTGGCT [CACACA_site5319]	9.54 ± 0.16
ATTTCCTTTTGTTTCAGTACATAATTTTTTTTTTTT [XGTACX_site4842]	7.88 ± 0.62
TTTCATTTAGCTTTTACACACTATATATCATTGATT [CACACA_site6158]	7.89 ± 0.68
TTTTTTGTTATGCGGGTGCATATAATAATGTGATGA	10.9 ± 0.89
TGAAAATATATAACGCGTACAAAAAGGAAATACAAT [XGTACX_site3534]	8.38 ± 0.64
ATTTAAATACAAAATTGTACTTTTCTATATTTAACA [XGTACX_site6146]	7.79 ± 0.41
CCCATGCATTTTTGCACACACATATATTTATAAATA [CACACA_site6785]	9.75 ± 0.17
AATTAACCCTAATTTTGTACATATTCCTTTTCTCAT [XGTACX_site46]	7.92 ± 1
ACTATTAAGAATAAAGAAATATGTAATTGTATTTAA [CACACA_negctrl_site516]	7.43 ± 0.59

Sequence	gcPBM binding intensity (ln)
GATACATAGAAACACACACACATACATATATACATA [CACACA_site3438]	8.01 ± 0.4
AAATTTAAAAATAAAGAACACACATATGTAAAATAT [CACACA_site9252]	7.91 ± 0.76
TATAATTATTTTTTTCTAAATATTATAAGGTATTCA [GTGCAC_negctrl_site205]	7.18 ± 0.33
AACATGTTAAAATAAACACACAGCTAAGGTTTTTTT [CACACA_site157]	7.4 ± 0.69
AATAATTTTTTAAACACACACACATATATATATATA [CACACA_site95]	9.32 ± 0.28
AAATAAATAAATAGAGTGCATATATATATATATTTT	10.01 ± 0.042
TAGCTTATTAATATCATACACACATAGATATATTTA [CACACA_site3105]	7.5 ± 0.54
GGTCTAACAACATGCGCACACACATGAATATTCATA [CACACA_site1539]	8.81 ± 0.49
ATAATTATATGGCTAGCACACAATAAATAATTATAT [CACACA_site3815]	7.92 ± 0.42
AAAATTATGCAGTAGGTGCAATACCCTCGGCTTTTT [GTGCAC_site9556]	11.1 ± 0.64
ATTATTAAGTTTCACAAGAACATTGTTAACAATTTT [CACACA_negctrl_site1128]	7.5 ± 0.64
ATACATATATGTGTGTGTACATAAATGTATATATTT [XGTACX_site6242]	7.93 ± 0.38
TTTAATTAAATATGTATATATATTCATGTATGTATA [GTGCAC_negctrl_site14]	7.68 ± 0.26
AAAAACAAAATTTGGAGTACAGTTATAATATTATTA [XGTACX_site5245]	8 ± 0.24
ATTTCGTAATTTATATCACACACATATATATATAAT [CACACA_site9021]	8.06 ± 0.53
GGAAAAAATATATGCACACCCCCCAAAAAAAAAAAA [CACACA_site2222]	10.6 ± 0.2
TAATAACTACAAAAAAAAAAGAAAAATAGAAAAAGG [CACACA_negctrl_site1102]	7.75 ± 0.67
AACATTTTAAATTATACACACATTTTGAATATATAT [CACACA_site3470]	7.78 ± 0.53
TTAAAATAAAGAAAATGTACATAAATAAAAATAAAG [XGTACX_site2280]	8.35 ± 0.45
